From PubChem BioAssay (Tox21)
“And” between values parts separate entries of the source, which are not always exact repeats. Equal values may be shown once. Unmarked numbers belong to inactive results. Inconclusive results are not listed. Where a call stands in place of a potency, no number is given. The source made the active and inactive calls. Unless noted, the call rests on the fitted dose curve; in most records, active means well fitted curve in the direction sought with a large enough effect in the repeat runs; inconclusive means weak or mixed curves; inactive means no such curve, though single readings can be large; an effect the other way counts as inactive or inconclusive.

What was measured:
[1] = A CellTox Green Cytotoxicity Assay to monitor cytotoxicity in HEK293 cells - 32 hour (AID 1224881); further: nearly all actives have a fitted effect of over 40% in size
Method in brief: (§1)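 HEK293 cells, 600/well, were preincubated 5 hours and then exposed to compounds at 37 C for up to 40 hours. A cell-impermeant cyanine dye staining dead-cell DNA was read by fluorescence at 0, 8, 16, 24, 32 and 40 h time points.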

[2] = A CellTox Green Cytotoxicity Assay to monitor cytotoxicity in HepG2 cells - 0 hour (AID 1224882); further: nearly all actives have a fitted effect of over 35% in size
Method in brief: (§2)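 HepG2 cells, 600/well, preincubated 5 h with CellTox Green dye, then exposed to Tox21 compounds in DMSO at 37 C for up to 40 h. Dead-cell DNA fluorescence read at the indicated time point.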

[3] = A CellTox Green Cytotoxicity Assay to monitor cytotoxicity in HepG2 cells - 32 hour (AID 1224883); further: nearly all actives have a fitted effect of over 50% in size; further: potency means the concentration at half of the fitted maximal effect
Method in brief: as §2

[4] = qHTS RealTime-Glo MT Cell Viability Assay in HepG2 cells - 16 hour (AID 1224885); further: nearly all actives have a fitted effect of over 50% in size; further: potency means the concentration at half of the fitted maximal effect
Method in brief: (§3)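 Tox21 10K library screened in qHTS format on HepG2 cells carrying RealTime-Glo reagents. Compounds were added after a 5 h preincubation, and the luminescent signal from continuous culture was measured repeatedly during 40 h treatment.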

[5] = qHTS RealTime-Glo MT Cell Viability Assay in HEK293 cells - 24 hour (AID 1224886); further: nearly all actives have a fitted effect of over 50% in size; further: potency means the concentration at half of the fitted maximal effect
Method in brief: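 Luminescence generated by NanoLuc from substrate produced by living HEK293 cells served as the viability signal. Each value reflects the reading at its stated time point during continuous 40 h compound exposure at 37 C.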

[6] = A CellTox Green Cytotoxicity Assay to monitor cytotoxicity in HEK293 cells - 16 hour (AID 1224888); further: nearly all actives have a fitted effect of over 35% in size; further: potency means the concentration at half of the fitted maximal effect
Method in brief: as §1

[7] = qHTS RealTime-Glo MT Cell Viability Assay in HepG2 cells - 0 hour (AID 1224889); further: nearly all actives have a fitted effect of over 50% in size
Method in brief: as §3

[8] = A CellTox Green Cytotoxicity Assay to monitor cytotoxicity in HepG2 cells - 8 hour (AID 1224890); further: nearly all actives have a fitted effect of over 45% in size
Method in brief: as §2

[9] = qHTS assay to identify small molecule antagonists of the estrogen receptor alpha (ER-alpha) signaling pathway using the BG1 cell line in the presence of 0.1 nM 17-beta-estradiol - cell viability counter screen (AID 1259241); further: nearly all actives have a fitted effect of over 40% in size; further: potency means the concentration at half of the fitted maximal effect
Method in brief: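 VM7Luc4E2 cells (endogenous ER-alpha, 4×ERE-luciferase), hormone-starved 5 days in charcoal-stripped FBS, were treated with compounds plus 0.1 nM 17beta-estradiol for 22 hr at 37C; viability read in same wells as CellTiter-Fluor live-cell protease fluorescence.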

[10] = qHTS assay to identify small molecule antagonists of the androgen receptor (AR) signaling pathway using the MDA cell line in the presence of 0.5 nM R1881 - cell viability counter screen (AID 1259242); further: nearly all actives have a fitted effect of over 45% in size; further: potency means the concentration at half of the fitted maximal effect
Method in brief: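 MDA-kb2 cells (MMTV-luciferase, AR/GR responsive) were treated with compounds plus 0.5 nM R1881 (final) for 16 hr at 37C, 0% CO2. Viability was then read in the same wells as live-cell protease fluorescence (CellTiter-Fluor, 30 min).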

[11] = target: Androgen receptor (Homo sapiens) (UniProt P10275); assay: qHTS assay to identify small molecule antagonists of the androgen receptor (AR) signaling pathway using the MDA cell line in the presence of 0.5 nM R1881 (AID 1259243); further: nearly all actives have a fitted effect of over 50% in size
Method in brief: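 MDA-kb2 cells (MMTV-luciferase, responsive to AR and GR) at 3,000/well, rested 5 h at 37C, 0% CO2, then given compounds plus 0.5 nM R1881 (final) for 16 hr. Luciferase read with ONE-Glo after 30 min at room temperature.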

[12] = target: Estrogen receptor (Homo sapiens) (UniProt P03372); assay: qHTS assay to identify small molecule antagonists of the estrogen receptor alpha (ER-alpha) signaling pathway using the BG1 cell line in the presence of 0.1 nM 17-beta-estradiol (AID 1259244); further: nearly all actives have a fitted effect of over 50% in size; further: potency means the concentration at half of the fitted maximal effect
Method in brief: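 VM7Luc4E2 cells (endogenous full-length ER-alpha, 4×ERE-luciferase), kept 5 days in phenol red-free, charcoal-stripped FBS medium; 4,000 cells/well. Compounds added with 0.1 nM (final) 17beta-estradiol, 22 hr at 37C; luminescence read with ONE-Glo after 30 min.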

[13] = qHTS assay to identify small molecule HDAC inhibitors (AID 1259364); further: top concentration of the series differs between compounds; nearly all actives have a fitted effect of over 45% in size
Method in brief: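 Wild-type HCT-116 cells, plated overnight at 37 C, exposed to compounds 2 hr at 37 C; luminogenic HDAC-Glo substrate then added 30 min at room temperature. Luminescence reports relative endogenous class I/II HDAC activity.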

[14] = qHTS assay to identify small molecule HDAC inhibitors - cell viability counter screen (AID 1259365)
Method in brief: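 Wild-type HCT-116 cells were seeded at 1,500 per well, incubated overnight at 37 C, then exposed to compounds in DMSO for 2hr. Viability was read by CellTiter-Glo luminescence after 30min at room temperature.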

[15] = qHTS assay to identify small molecule agonists of the sonic hedgehog signaling (Shh) pathway - cell viability counter screen (AID 1259366); further: nearly all actives have a fitted effect of over 50% in size; further: potency means the concentration at half of the fitted maximal effect
Method in brief: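 NIH/3T3-derived 3T3 Gli1-Luc cells (stable Gli1-responsive firefly luciferase reporter) were seeded, rested 4 hr at 37 C/5% CO2, then exposed to compounds in DMSO for 24 hr; viability was read by CellTiter-Fluor fluorescence in the same wells.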

[16] = qHTS assay to identify small molecule antagonists of the sonic hedgehog signaling (Shh) pathway - cell viability counter screen (AID 1259367); further: nearly all actives have a fitted effect of over 55% in size; further: potency means the concentration at half of the fitted maximal effect
Method in brief: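 NIH/3T3-derived Gli1-Luc reporter cells (2,000 per well) rested 4 hr at 37 C, then received DMSO compounds plus conditioned medium. After 23 hr of treatment, CellTiter-Fluor was added for 1 hr at 37C and fluorescence read.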

[17] = qHTS assay to identify small molecule agonists of the sonic hedgehog signaling (Shh) pathway (AID 1259368; calls by dose curve; further: series mostly up to about 92 µM; nearly all actives have a fitted effect of over 15% in size)
Method in brief: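 NIH/3T3-derived 3T3Gli1-Luc cells with stably integrated Gli1-driven firefly luciferase, 2,000 cells/well, compounds added after 4 hr. Incubated 24 hr at 37C, 5% CO2; luminescence read after 30 min with luciferase reagent at room temperature.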

[18] = qHTS RealTime-Glo MT Cell Viability Assay in HEK293 cells - 8 hour (AID 1224887); further: nearly all actives have a fitted effect of over 50% in size; further: potency means the concentration at half of the fitted maximal effect
Method in brief: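 600 cells/well were plated with the nonlytic NanoLuc/prosubstrate reagent, pre-incubated 5 h, then given 23 nL of compound in DMSO. Incubation at 37 C for 40 h, with luminescence from viable-cell-reduced substrate read repeatedly from 0 h.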

[19] = qHTS assay to identify small molecule phospholipidosis (PLD) inducers (AID 1259344; active means well fitted curve in the direction sought with a large enough effect; an effect the other way counts as inactive or inconclusive)
Method in brief: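 HepG2 cells on collagen I, attached 4 h at 37 C, were co-treated with compound and LipidTOX Red dye for 24 h at 37 C, then fixed with paraformaldehyde plus Hoechst 33342 and imaged by high-content microscopy for phospholipid accumulation.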

[20] = A CellTox Green Cytotoxicity Assay to monitor cytotoxicity in HEK293 cells - 8 hour (AID 1224884); further: nearly all actives have a fitted effect of over 35% in size
Method in brief: as §1

Sequence of Estrogen receptor (Homo sapiens) (P03372 whole entry, looked up): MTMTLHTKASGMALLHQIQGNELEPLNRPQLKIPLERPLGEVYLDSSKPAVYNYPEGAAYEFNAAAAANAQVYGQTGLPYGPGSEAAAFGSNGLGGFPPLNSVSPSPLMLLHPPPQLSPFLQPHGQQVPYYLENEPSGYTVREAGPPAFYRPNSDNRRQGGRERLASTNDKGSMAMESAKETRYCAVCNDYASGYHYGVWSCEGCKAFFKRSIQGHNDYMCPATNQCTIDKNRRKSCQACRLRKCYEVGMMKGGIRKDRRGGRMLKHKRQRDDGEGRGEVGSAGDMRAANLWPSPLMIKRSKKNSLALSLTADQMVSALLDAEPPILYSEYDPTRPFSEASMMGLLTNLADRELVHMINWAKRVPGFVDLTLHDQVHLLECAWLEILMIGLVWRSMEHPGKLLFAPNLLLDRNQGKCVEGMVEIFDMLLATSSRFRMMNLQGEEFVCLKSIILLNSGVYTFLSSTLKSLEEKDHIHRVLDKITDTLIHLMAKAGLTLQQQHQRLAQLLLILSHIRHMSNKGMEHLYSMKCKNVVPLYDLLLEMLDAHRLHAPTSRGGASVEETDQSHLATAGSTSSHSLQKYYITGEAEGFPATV
Sequence of Androgen receptor (Homo sapiens) (P10275 whole entry, looked up): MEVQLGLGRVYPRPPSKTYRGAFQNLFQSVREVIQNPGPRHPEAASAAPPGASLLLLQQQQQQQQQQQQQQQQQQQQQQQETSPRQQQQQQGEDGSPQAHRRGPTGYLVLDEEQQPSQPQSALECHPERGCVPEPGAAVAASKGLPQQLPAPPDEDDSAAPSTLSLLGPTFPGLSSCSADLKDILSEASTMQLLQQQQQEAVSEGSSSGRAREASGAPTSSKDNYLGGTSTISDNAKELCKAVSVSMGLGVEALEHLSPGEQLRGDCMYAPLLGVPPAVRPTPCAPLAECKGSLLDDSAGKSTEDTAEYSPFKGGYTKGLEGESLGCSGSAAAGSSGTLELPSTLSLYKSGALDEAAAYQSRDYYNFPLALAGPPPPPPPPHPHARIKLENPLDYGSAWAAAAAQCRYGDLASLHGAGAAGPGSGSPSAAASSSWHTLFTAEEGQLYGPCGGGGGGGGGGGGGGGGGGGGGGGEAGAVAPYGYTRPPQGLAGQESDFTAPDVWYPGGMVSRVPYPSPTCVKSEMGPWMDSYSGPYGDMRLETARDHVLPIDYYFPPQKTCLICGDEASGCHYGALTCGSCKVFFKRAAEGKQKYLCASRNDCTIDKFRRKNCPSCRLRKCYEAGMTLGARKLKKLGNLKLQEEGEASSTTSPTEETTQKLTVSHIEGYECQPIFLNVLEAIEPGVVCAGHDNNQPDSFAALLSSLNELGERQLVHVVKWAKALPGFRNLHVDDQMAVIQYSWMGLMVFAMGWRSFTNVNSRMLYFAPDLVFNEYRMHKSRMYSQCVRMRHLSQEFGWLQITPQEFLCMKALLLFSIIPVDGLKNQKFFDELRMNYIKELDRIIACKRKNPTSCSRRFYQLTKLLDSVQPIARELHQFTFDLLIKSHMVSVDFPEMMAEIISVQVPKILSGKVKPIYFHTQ

| SMILES | Potency [1] | Potency [2] | Potency [3] | Potency [4] | Potency [5] | Potency [6] | Potency [7] | Potency [8] | Potency [9] | Potency [10] | Potency [11] | Potency [12] | Potency [13] | Potency [14] | Potency [15] | Potency [16] | Potency [17] | Potency [18] | Potency [19] | Potency [20] |
| --- | --- | --- | --- | --- | --- | --- | --- | --- | --- | --- | --- | --- | --- | --- | --- | --- | --- | --- | --- | --- |
| O=C(/C=C/c1ccccc1)OC/C=C/c1ccccc1 | inactive | inactive | inactive | inactive | inactive | inactive | inactive | inactive | inactive | inactive | inactive | inactive | inactive | inactive | inactive | inactive | inactive | – | – | – |
| Cc1cccc(C)c1NC(=O)c1ccc(N)cc1 | inactive | inactive | inactive | inactive | inactive | inactive | – | inactive | inactive | inactive | inactive | inactive | inactive | – | inactive | inactive | inactive | inactive | – | – |
| CCCCCCC1CCCC(=O)O1 (centres undefined) | inactive | inactive | inactive | inactive | inactive | inactive | inactive | inactive | inactive | inactive | – | – | inactive | – | inactive | inactive | inactive | inactive | – | – |
| [Cl][Pt-2]([Cl])([Cl])[Cl] | inactive | inactive | inactive | inactive | – | inactive | inactive | inactive | inactive | inactive | – | inactive | inactive | – | inactive | – | inactive | inactive | – | – |
| COc1ccc2c(c1)c(CC(=O)OC/C=C(\C)CC/C=C(\C)CCC=C(C)C)c(C)n2C(=O)c1ccc(Cl)cc1 | inactive | inactive | inactive | inactive | inactive | inactive | inactive | inactive | inactive | inactive | – | inactive | inactive | inactive | inactive | inactive | inactive | – | – | – |
| Cc1c(F)c(N2CCNC(C)C2)cc2c1c(=O)c(C(=O)O)cn2C1CC1 (centres undefined) | inactive | inactive | inactive | inactive | inactive | inactive | inactive | inactive | inactive | inactive | – | inactive | inactive | inactive | inactive | inactive | inactive | inactive | inactive | – |
| Nc1ccc(C(=O)O)c(O)c1 | inactive | – | inactive | – | inactive | inactive | inactive | – | inactive | inactive | inactive | – | inactive | inactive | inactive | inactive | inactive | inactive | inactive | inactive |
| COC(=O)Nc1nc2ccc(C(=O)c3ccccc3)cc2[nH]1 | – | inactive | inactive | inactive | – | inactive | inactive | inactive | inactive | inactive | inactive | inactive | – | inactive | inactive | 3.35 µM (active) | – | – | – | inactive |
| Cc1ccc(C(C)C)cc2c(C)ccc1-2 | – | inactive | inactive | inactive | inactive | inactive | inactive | inactive | inactive | inactive | – | inactive | inactive | – | inactive | inactive | inactive | inactive | inactive | inactive |
| O=C1c2ccccc2C(=O)N1SC1CCCCC1 | – | inactive | 24.5 µM (active) | 38.9 µM (active) | 34.6 µM (active) and 34.7 µM (active) | 43.6 µM (active) | inactive | – | inactive | inactive | – | 61.1 µM (active) | inactive | inactive | 30.6 µM (active) | inactive | – | 38.9 µM (active) | – | inactive |
| CC(C)=CCNc1ncnc2c1ncn2[C@@H]1O[C@H](CO)[C@@H](O)[C@H]1O | inactive | – | – | inactive | inactive | inactive | – | – | inactive | inactive | inactive | – | inactive | inactive | 13.3 µM (active) | – | inactive | inactive | – | inactive |
| O=[N+]([O-])c1ccc(O)cc1C(F)(F)F | – | inactive | inactive | inactive | – | inactive | inactive | inactive | 48.6 µM (active) | 27.3 µM (active) | – | – | inactive | – | inactive | inactive | inactive | inactive | – | inactive |
| Cc1cc(-c2ccc(N=Nc3cc(S(=O)(=O)O)c4ccccc4c3N)c(C)c2)ccc1N=Nc1cc(S(=O)(=O)O)c2ccccc2c1N | – | inactive | inactive | inactive | – | inactive | inactive | inactive | inactive | – | – | 7.74 µM (active) | inactive | – | inactive | inactive | inactive | inactive | – | inactive |
